Test results as given in PubChem BioAssay (EPA / NIEHS).
Inconclusive results are not listed. The source made the active and inactive calls. Rule for the calls, unless noted: active = hit-call score of the fitted dose curve at least 0.9, where 1 is the maximum; inconclusive = response in the unintended direction; inactive = score below 0.9.

What was measured:
[1] = target: Steroid hormone receptor ERR1 (Homo sapiens) (UniProt P11474); assay: ATG_ERRa_TRANS: Attagene TRANS-FACTORIAL HepG2 Assay for human Estrogen-Related Receptor alpha (ERRa) (AID 2282971); details: HepG2 Attagene TRANS reporter, ERRa transactivation
Sequence of Steroid hormone receptor ERR1 (Homo sapiens) (P11474 whole entry, looked up, the tested form may be a part): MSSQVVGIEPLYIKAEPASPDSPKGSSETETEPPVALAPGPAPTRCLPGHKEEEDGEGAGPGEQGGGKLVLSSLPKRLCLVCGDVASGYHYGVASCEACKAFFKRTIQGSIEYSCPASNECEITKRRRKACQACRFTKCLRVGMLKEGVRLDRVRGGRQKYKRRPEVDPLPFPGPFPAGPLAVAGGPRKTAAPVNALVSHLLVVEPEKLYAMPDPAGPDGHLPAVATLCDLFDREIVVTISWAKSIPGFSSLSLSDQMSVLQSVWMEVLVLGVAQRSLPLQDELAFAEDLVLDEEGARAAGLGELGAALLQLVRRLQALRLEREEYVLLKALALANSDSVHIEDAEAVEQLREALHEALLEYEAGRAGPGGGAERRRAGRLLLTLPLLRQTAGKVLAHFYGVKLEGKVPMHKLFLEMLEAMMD
Procedure, shortened: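 Signal gain relative to DMSO for an ERRa-Gal4 chimeric receptor, read as reporter mRNA by RT-PCR/capillary electrophoresis. Human HepG2 liver cells, transient multiplex reporter transfection, 24 h chemical exposure.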

[2] = target: Estrogen-related receptor gamma (Homo sapiens) (UniProt P62508); assay: ATG_ERRg_TRANS: Attagene TRANS-FACTORIAL HepG2 Assay for human Estrogen-Related Receptor gamma (ERRg) (AID 2282977); details: HepG2 Attagene TRANS reporter, ERRg transactivation;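 note: hits increase reporter signal over DMSO so potencies reflect activators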
Sequence of Estrogen-related receptor gamma (Homo sapiens) (P62508 whole entry, looked up, the tested form may be a part): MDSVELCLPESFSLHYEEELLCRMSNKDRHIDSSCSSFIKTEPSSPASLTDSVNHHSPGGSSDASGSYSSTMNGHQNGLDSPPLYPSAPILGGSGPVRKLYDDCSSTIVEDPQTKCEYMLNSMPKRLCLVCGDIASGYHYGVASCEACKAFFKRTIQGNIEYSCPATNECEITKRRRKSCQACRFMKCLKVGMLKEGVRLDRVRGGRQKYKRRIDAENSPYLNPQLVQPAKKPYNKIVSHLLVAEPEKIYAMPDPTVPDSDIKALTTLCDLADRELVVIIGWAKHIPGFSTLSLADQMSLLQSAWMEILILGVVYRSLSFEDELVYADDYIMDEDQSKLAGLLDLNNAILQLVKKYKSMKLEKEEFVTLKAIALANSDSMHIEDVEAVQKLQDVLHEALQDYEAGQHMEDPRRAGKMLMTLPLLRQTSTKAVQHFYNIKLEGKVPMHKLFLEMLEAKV
Procedure, shortened: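 HepG2 cells transiently transfected with multiplexed GAL4-UAS reporter units and chimeric NR-Gal4 constructs were exposed to test chemicals for 24 h. Reporter mRNA was measured by RT-PCR, 6-FAM primer extension, HpaI digestion and capillary electrophoresis; gain-of-signal versus DMSO.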

[3] = read-out: Pselectin, SELP (gene 6403); assay: BSK_4H_Pselectin: BioMAP Diversity Plus: 4H Assay for Pselectin Biomarker Activity (AID 2283026; active = hit-call score of the fitted dose curve at least 0.9, where 1 is the maximum; inactive = score below 0.9); details: primary human endothelial cells (HUVEC); actives raise or lower the signal
Procedure, shortened: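 Primary human umbilical vein endothelial cells were exposed to test chemical for 24 h, then cell-surface P-selectin was quantified by ELISA. Activity was fitted bidirectionally against DMSO as negative control and baseline.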

[4] = target: Bile acid receptor (Homo sapiens) (UniProt Q96RI1); assay: ATG_FXR_TRANS: Attagene TRANS-FACTORIAL HepG2 Assay for Farnesoid X Receptor (FXR) (AID 2282979); details: HepG2 Attagene TRANS FXR-GAL4 reporter transcription;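 note: hits raise reporter mRNA above DMSO so AC50 marks FXR activation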
Sequence of Bile acid receptor (Homo sapiens) (Q96RI1 whole entry, looked up, the tested form may be a part): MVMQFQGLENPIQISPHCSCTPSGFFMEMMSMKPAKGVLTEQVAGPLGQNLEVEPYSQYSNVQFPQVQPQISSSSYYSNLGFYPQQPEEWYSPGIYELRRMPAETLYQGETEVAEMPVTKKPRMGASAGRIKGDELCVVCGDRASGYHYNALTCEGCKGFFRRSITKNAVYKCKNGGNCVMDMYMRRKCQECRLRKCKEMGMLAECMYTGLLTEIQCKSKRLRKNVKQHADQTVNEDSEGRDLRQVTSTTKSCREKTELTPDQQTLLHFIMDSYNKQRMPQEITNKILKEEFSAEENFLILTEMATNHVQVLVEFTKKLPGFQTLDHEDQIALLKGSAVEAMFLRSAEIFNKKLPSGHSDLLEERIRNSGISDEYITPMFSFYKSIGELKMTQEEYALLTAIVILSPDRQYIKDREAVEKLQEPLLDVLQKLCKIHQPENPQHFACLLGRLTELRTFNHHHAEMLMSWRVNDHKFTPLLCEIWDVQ
Procedure, shortened: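 After 24 h chemical treatment of transfected HepG2 cells, GAL4-UAS reporter transcripts driven by an exogenous FXR-GAL4 fusion were measured by RT-PCR and capillary electrophoresis. Increases over DMSO were fitted.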

[5] = target: Estrogen receptor beta (Homo sapiens) (UniProt Q92731); assay: OT_ER_ERbERb_0480: Odyssey Thera (OT) 8-hour HEK293T Protein-Complementation Assay for Estrogen Receptor-beta/-beta Homodimer (AID 2283357);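 note: active means signal gain over DMSO baseline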
Sequence of Estrogen receptor beta (Homo sapiens) (Q92731 whole entry, looked up, the tested form may be a part): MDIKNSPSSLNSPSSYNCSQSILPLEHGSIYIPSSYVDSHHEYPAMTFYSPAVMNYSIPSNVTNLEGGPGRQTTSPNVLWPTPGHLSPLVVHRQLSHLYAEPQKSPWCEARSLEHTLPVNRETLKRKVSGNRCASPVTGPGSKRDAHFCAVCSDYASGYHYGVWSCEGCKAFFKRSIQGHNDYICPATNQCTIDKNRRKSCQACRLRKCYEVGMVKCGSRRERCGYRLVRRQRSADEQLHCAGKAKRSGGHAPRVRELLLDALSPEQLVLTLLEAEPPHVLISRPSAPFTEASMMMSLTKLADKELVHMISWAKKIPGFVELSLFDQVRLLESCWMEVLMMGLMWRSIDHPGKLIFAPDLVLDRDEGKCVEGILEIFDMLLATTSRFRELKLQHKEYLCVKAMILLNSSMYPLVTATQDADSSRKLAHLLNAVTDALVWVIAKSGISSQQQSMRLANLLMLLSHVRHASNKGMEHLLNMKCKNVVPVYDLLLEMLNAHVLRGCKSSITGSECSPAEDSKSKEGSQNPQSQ
Procedure, shortened: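 Readout: increase in mean fluorescence intensity (nucleus for agonists; nucleus plus cytoplasm for antagonists) relative to DMSO, from a reporter-fragment complementation of human ER-beta LBD homodimer in HEK293T cells dosed 8 hours.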

[6] = target: Estrogen receptor beta (Homo sapiens) (UniProt Q92731); assay: OT_ER_ERbERb_1440: Odyssey Thera (OT) 24-hour HEK293T Protein-Complementation Assay for Estrogen Receptor-beta/-beta Homodimer (AID 2283380);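 note: fluorescence gain from ER beta LBD homodimer complementation read by laser scanning cytometry; scored as signal increase over DMSO baseline for both agonists and antagonists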
Procedure, shortened: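 HEK293T cells stably expressing human ER-beta LBD (aa 310-547) PCA homodimer pair, dosed 24 h; formaldehyde-fixed, Draq5-stained. Readout: increase in nuclear (agonist) or nuclear plus cytoplasmic (antagonist) fluorescence intensity versus DMSO, gain-of-signal fitting.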

[7] = target: Retinoic acid receptor RXR-alpha (Homo sapiens) (UniProt P19793); assay: OT_NURR1_NURR1RXRa_0480: Odyssey Thera (OT) 8-hour HEK293T Protein Complementation Assay for Nurr1/retinoid X receptor (RXR) (AID 2283385)
Sequence of Retinoic acid receptor RXR-alpha (Homo sapiens) (P19793 whole entry, looked up, the tested form may be a part): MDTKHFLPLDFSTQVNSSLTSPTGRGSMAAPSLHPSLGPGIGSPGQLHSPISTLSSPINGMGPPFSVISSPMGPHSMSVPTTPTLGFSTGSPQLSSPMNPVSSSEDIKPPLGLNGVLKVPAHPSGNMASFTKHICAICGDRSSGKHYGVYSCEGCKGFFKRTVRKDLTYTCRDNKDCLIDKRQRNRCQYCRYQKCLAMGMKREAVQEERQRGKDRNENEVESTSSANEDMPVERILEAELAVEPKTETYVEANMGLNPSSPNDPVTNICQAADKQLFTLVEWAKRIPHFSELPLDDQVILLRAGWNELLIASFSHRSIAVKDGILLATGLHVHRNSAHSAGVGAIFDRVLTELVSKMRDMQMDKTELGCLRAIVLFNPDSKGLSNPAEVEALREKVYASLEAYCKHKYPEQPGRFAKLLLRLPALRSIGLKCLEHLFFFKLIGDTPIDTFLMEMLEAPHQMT
Procedure, shortened: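 HEK293T cells expressing Nurr1 and RXRα fused to reporter fragments were dosed with compound for 8 hours. Complex formation was read as fluorescence intensity and analysed as gain of signal against DMSO as baseline.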

[8] = target: Retinoic acid receptor RXR-alpha (Homo sapiens) (UniProt P19793); assay: OT_NURR1_NURR1RXRa_1440: Odyssey Thera (OT) 24-hour HEK293T Protein Complementation Assay for Nurr1/retinoid X receptor (RXR) (AID 2283386)
Procedure, shortened: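 HEK293T cells were dosed with compound and read 24 h later by fluorescence intensity in a protein-fragment complementation format, where Nurr1–RXRα interaction reconstitutes a split reporter. Activity was fitted as gain of signal relative to DMSO baseline.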

[9] = target: Peroxisome proliferator-activated receptor gamma (Homo sapiens) (UniProt P37231); assay: OT_PPARg_PPARgSRC1_0480: Odyssey Thera (OT) 8-hour Protein-Complementation Assay for Peroxisome Proliferator-activated Receptor Gamma / SRC-1 Co-activator (AID 2283387);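 note: nuclear to cytoplasmic split Venus YFP fluorescence ratio reporting PPARg SRC-1 interaction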
Sequence of Peroxisome proliferator-activated receptor gamma (Homo sapiens) (P37231 whole entry, looked up, the tested form may be a part): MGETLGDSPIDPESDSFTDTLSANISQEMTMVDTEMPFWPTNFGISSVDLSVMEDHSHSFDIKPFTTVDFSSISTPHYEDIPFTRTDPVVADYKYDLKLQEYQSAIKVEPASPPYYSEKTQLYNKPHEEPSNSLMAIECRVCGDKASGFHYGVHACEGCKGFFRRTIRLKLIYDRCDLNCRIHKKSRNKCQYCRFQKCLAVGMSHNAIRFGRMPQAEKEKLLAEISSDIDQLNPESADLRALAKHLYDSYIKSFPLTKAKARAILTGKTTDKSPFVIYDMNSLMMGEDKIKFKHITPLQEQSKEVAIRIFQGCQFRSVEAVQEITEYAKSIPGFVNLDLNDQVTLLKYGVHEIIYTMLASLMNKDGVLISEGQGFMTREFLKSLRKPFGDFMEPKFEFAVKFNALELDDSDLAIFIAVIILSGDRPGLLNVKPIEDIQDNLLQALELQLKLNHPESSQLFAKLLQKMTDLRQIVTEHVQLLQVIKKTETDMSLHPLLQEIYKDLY
Procedure, shortened: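 Protein-fragment complementation of split Venus YFP reports PPARg/SRC-1 interaction in HEK293T (transfected 48 h before treatment), exposed 8 h. Readout: N/C fluorescence ratio at 488 nm from imaging, Draq5 for segmentation, positive fit relative to DMSO.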

[10] = target: Peroxisome proliferator-activated receptor gamma (Homo sapiens) (UniProt P37231); assay: OT_PPARg_PPARgSRC1_1440: Odyssey Thera (OT) 24-hour Protein-Complementation Assay for Peroxisome Proliferator-activated Receptor Gamma/ SRC-1 Co-activator (AID 2283388);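 note: nuclear to cytoplasmic ratio of reconstituted Venus YFP fluorescence in fixed imaged cells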
Procedure, shortened: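 Cells carrying the PPARg/SRC-1 fragment-complementation reporter receive compound for 24 hours, are fixed and counterstained with Draq5, then imaged. Increased nuclear relative to cytoplasmic YFP fluorescence above DMSO baseline indicates binding activity.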

[11] = ACEA_AR_agonist_AUC_viability: ACEA Biosciences xCELLigence Real-Time Cell Analysis on Androgen Receptor Agonism for Viability (AID 2283775);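 for AC50: viability read 80 hours after compound addition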
Procedure, shortened: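 Read-out is area under the impedance curve at 80 h post-dose in 22Rv1 cells, with DMSO as baseline and signal loss taken as reduced viability. Compounds ran in duplicate from 100 uM final.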

[12] = ACEA_AR_antagonist_AUC_viability: ACEA Biosciences xCELLigence Real-Time Cell Analysis on Androgen Receptor Antagonism for Viability (AID 2283776);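 note: 22Rv1 human prostate cancer cells growing on impedance electrode plates; area under impedance growth curve at 80 h after dosing as viability; hits lower the growth signal relative to DMSO meaning cytotoxicity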
Procedure, shortened: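 Impedance read-out (RT-CES): area under growth curve at 80 h post-dose, loss of signal scored vs DMSO baseline. 22Rv1 cells; 8-pt 1:4 series, top 100 uM final, ≤0.5% DMSO; biological duplicate.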

[13] = target: human Peroxisome Proliferator-activated Receptor delta (PPARd), PPARD (gene 5467) (UniProt Q03181); assay: ATG_PPARd_TRANS: Attagene TRANS-FACTORIAL HepG2 Assay for human Peroxisome Proliferator-activated Receptor delta (PPARd) (AID 2283002)
Sequence of human Peroxisome Proliferator-activated Receptor delta (PPARd), PPARD (gene 5467) (Q03181 whole entry, looked up, the tested form may be a part): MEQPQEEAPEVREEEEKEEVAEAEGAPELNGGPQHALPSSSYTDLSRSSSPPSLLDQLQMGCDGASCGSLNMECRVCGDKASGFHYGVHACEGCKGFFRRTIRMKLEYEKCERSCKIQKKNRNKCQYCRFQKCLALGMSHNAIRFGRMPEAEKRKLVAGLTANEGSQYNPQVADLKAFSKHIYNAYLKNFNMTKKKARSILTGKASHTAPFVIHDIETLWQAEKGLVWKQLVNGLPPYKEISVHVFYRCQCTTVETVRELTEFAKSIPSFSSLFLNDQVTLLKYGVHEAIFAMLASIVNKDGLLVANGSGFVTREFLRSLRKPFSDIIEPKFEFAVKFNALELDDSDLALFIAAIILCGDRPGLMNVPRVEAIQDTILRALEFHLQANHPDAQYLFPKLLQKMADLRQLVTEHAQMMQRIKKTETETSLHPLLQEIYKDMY
Procedure, shortened: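 Multiplexed trans-activation format: HepG2 liver cells expressing exogenous NR-Gal4 chimeras and GAL4-UAS reporters were exposed for 24 h. Reporter mRNA was detected by RT-PCR with capillary electrophoresis fluorescence; activity fitted as gain of signal relative to DMSO.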

[14] = target: human Retinoic Acid Receptor gamma (RARg), RARG (gene 5916) (UniProt P13631); assay: ATG_RARg_TRANS: Attagene TRANS-FACTORIAL HepG2 Assay for human Retinoic Acid Receptor gamma (RARg) (AID 2283009);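 for AC50: AC50 is for reporter induction above DMSO meaning RARg activation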
Sequence of human Retinoic Acid Receptor gamma (RARg), RARG (gene 5916) (P13631 whole entry, looked up, the tested form may be a part): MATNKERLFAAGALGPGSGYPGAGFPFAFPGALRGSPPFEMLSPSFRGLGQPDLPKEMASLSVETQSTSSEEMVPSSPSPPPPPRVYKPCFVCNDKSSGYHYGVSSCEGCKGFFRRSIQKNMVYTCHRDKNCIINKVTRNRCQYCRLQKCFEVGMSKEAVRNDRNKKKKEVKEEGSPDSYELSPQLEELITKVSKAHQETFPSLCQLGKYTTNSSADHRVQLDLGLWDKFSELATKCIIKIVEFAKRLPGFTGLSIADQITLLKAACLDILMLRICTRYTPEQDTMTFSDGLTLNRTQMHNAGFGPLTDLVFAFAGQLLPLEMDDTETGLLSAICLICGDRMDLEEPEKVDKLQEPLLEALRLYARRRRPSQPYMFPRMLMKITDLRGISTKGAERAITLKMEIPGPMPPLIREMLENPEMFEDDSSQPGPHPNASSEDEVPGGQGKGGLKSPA
Procedure, shortened: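 HepG2 cells transiently transfected with multiplexed reporter units expressing chimeric RARg-GAL4 and GAL4-UAS-driven reporters; 24 h compound exposure. Reporter mRNA quantified by RT-PCR with fluorescent labelling and capillary electrophoresis; gain-of-signal fitted relative to DMSO baseline.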

[15] = CCTE_Harrill_HTTr_CellCount_MCF7: CCTE's Cell Proliferation Assessment for the High-Throughput Transcriptomics (HTTr) Platform, Harrill Lab (AID 2284012);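 note: cells exposed to compound for six hours; intended direction is loss of nuclei count meaning fewer cells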
Procedure, shortened: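 MCF-7 cells were exposed for 6 h to an eight-point dilution series; Hoechst-labeled nuclei were counted by high content imaging. Curves were fitted bidirectionally against DMSO as negative control and baseline, with signal loss indicating reduced cell count.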

[16] = ATG_M_19_TRANS: Attagene TRANS-FACTORIAL HepG2 Assay for M19 Transcription Factor (Internal Marker) (AID 2282974); details: HepG2 Attagene TRANS-FACTORIAL M19 internal marker reporter
Procedure, shortened: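 24 h chemical exposure of transiently transfected HepG2 (MRTU library). RNA → oligo(dT) RT → PCR → 6-FAM labelling → HpaI cut → CE fluorescence. Positive-direction fit vs DMSO baseline; background internal-marker readout.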

[17] = ATG_ERE_CIS: Attagene CIS-FACTORIAL HepG2 Assay for Estrogen Response Element (ERE) (AID 2282940; active = hit-call score of the fitted dose curve at least 0.9, where 1 is the maximum; inactive = score below 0.9); details: HepG2 ERE cis-reporter, Attagene RNA transcript; actives raise or lower the signal
Procedure, shortened: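 After 24 h compound treatment, RNA from transfected HepG2 cells was reverse-transcribed, reporter cDNA PCR-amplified, FAM-labelled, HpaI-cut and resolved by capillary electrophoresis. ERE-driven cis reporter transcripts reflect endogenous factors; gain or loss scored against DMSO.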

[18] = target: Estrogen receptor (Homo sapiens) (UniProt P03372); assay: ATG_ERa_TRANS: Attagene TRANS-FACTORIAL HepG2 Assay for human Estrogen Receptor alpha (ERa) (AID 2282970); details: HepG2 Attagene TRANS ERa GAL4 reporter, mRNA
Sequence of Estrogen receptor (Homo sapiens) (P03372 whole entry, looked up, the tested form may be a part): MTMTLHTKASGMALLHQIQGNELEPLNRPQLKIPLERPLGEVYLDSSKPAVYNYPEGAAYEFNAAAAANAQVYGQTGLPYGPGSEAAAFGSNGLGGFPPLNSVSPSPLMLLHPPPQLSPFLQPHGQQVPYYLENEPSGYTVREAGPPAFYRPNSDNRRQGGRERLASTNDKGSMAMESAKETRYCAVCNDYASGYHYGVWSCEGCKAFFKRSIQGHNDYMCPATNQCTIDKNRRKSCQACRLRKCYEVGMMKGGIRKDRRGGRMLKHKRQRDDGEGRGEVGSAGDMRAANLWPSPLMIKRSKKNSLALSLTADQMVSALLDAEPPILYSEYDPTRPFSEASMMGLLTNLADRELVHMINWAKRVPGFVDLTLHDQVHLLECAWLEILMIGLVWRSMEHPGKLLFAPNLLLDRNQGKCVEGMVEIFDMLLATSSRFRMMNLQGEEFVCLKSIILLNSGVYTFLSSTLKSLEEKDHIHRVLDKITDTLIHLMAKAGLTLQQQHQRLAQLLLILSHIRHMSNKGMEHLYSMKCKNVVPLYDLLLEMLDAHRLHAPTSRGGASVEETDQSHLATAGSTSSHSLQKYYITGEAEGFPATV
Procedure, shortened: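 Multiplexed cell-based reporter format in HepG2: chimeric ERa-Gal4 protein drives GAL4-UAS reporter transcription. Fluorescent reporter mRNA quantified by capillary electrophoresis 24 hours after dosing; endpoint fitted as signal gain against DMSO.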

[19] = target: human Retinoic Acid Receptor beta (RARb), RARB (gene 5915) (UniProt P10826); assay: ATG_RARb_TRANS: Attagene TRANS-FACTORIAL HepG2 Assay for human Retinoic Acid Receptor beta (AID 2283004)
Sequence of human Retinoic Acid Receptor beta (RARb), RARB (gene 5915) (P10826 whole entry, looked up, the tested form may be a part): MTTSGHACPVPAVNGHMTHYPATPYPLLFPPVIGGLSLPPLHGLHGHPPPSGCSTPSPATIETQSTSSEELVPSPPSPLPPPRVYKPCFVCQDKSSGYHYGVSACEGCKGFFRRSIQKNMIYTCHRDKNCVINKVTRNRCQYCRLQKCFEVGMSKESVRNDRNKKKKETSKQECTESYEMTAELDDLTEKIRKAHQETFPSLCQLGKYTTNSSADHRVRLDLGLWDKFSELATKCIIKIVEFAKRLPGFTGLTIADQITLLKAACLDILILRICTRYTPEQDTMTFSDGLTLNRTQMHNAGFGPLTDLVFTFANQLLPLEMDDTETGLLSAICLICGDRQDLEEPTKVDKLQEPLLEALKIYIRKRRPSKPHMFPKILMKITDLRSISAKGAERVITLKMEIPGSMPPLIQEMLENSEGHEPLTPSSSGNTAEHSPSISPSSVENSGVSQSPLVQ
Procedure, shortened: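 Fluorescent capillary-electrophoresis detection of GAL4-UAS reporter mRNA defines the endpoint, with induction over DMSO-treated wells scored as activity. Transiently transfected human hepatoma HepG2 cells expressing exogenous NR–Gal4 proteins are exposed to test chemicals for 24 h.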

[20] = target: Retinoic acid receptor alpha (Homo sapiens) (UniProt P10276); assay: ATG_RARa_TRANS: Attagene TRANS-FACTORIAL HepG2 Assay for human Retinoic Acid Receptor alpha (RARa) (AID 2283005)
Procedure, shortened: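 HepG2 cells transiently transfected with multiple reporter units expressing chimeric RARα-GAL4 fusion, with GAL4-UAS-driven reporters. After 24 h compound exposure, reporter mRNA induction quantified by RT-PCR and capillary electrophoresis with fluorescent labeling; gain-of-signal fitted relative to DMSO control.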

Measured: AC50

O=C(C(=O)c1ccccc1)c1ccccc1
inactive: [1] | [2] | [3]

O=C(CC(C(=O)OC1CCCCC1)S(=O)(=O)O)OC1CCCCC1 (stereo not drawn)
inactive: [2] | [4] | [5] | [6] | [7] | [8] | [9] | [10] | [11] | [12]

OCCOCCOCCOCCOCCO
inactive: [1] | [13]

Cc1cc2nc3c(=O)[nH]c(=O)nc-3n(C[C@H](O)[C@H](O)[C@H](O)CO)c2cc1C
inactive: [4] | [12]
active: [5] 11.8 µM | [6] 24.1 µM | [8] 11 µM

Cc1cc(O)cc(C)c1Cl
active: [5] 25 µM | [6] 31.6 µM | [11] 3.98 µM | [12] 8.88 µM
inactive: [14] | [7] | [8] | [9] | [10] | [15]

COC(=O)c1ccccc1
inactive: [16] | [13]

Oc1ccc(Cl)cc1C1CCCC1
inactive: [15]
active: [17] 8.73 µM | [18] 4.12 µM | [4] 18.5 µM

CCCCCCCCCCCCCCCCCC[N+](C)(C)C
active: [1] 33.8 µM | [2] 25 µM | [4] 15.9 µM | [19] 15.7 µM | [14] 34.4 µM | [3] 1.34 µM
inactive: [17] | [18] | [13]

C=C1CC[C@H]2C[C@@H]1C2(C)C
inactive: [17] | [13] | [19] | [5] | [6] | [7] | [9] | [10] | [11] | [12]

Cc1ccccc1S(N)(=O)=O
inactive: [16] | [13]

NCc1ccccc1
inactive: [1] | [2] | [15]

CC1=CCCC(C)(C)C12CCC(C)O2 (stereo not drawn)
inactive: [4]

CCCCCCCCCCCCCC
inactive: [15]

CN(C)N=Nc1ccccc1
inactive: [1] | [16] | [2] | [13]

CCCC(=O)OC
inactive: [17]

O=C(C1CCCCC1)N1CC(=O)N2CCc3ccccc3C2C1 (stereo not drawn)
inactive: [14] | [15]

CCCCCCC(O)CCCCCCCCCCC(=O)OC (stereo not drawn)
active: [13] 22.8 µM
inactive: [19] | [20] | [14] | [3]

c1cc[c]([Bi]([c]2ccccc2)[c]2ccccc2)cc1
active: [17] 6.83 µM | [18] 4.16 µM

NC(=O)c1ccc(N)cc1
inactive: [17] | [2] | [20]

O=C(O)c1cc(Cl)cc(Cl)c1O
inactive: [2] | [15]

CC1=NN(c2cc(Cl)c(S(=O)(=O)O)cc2Cl)C(=O)C1N=Nc1ccc(S(=O)(=O)O)cc1 (stereo not drawn)
inactive: [9] | [10] | [12]

F[B-](F)(F)F
inactive: [16] | [7] | [8] | [9] | [10] | [11] | [12]

CN(C)CCCN1c2ccccc2CCc2ccc(Cl)cc21
inactive: [2] | [15]

C1=CCC=C1
inactive: [7] | [11] | [12]

CCOC(=O)c1ccccc1
not listed: [3] | [4] | [13] | [14] | [15] | [18] | [19] | [20]
inactive: all other assays above
